Source: PubChem BioAssay (NCATS)
Records with an inconclusive call do not appear. Active and inactive are the calls of the source. Unless noted, calls come from the whole dose curve; as a rule, active = well fitted curve in either direction with a large enough effect (not every such curve was filed as active); inconclusive = small, poorly fitted or top-dose-only effect, or another doubt; inactive = flat fitted curve, though single readings scatter.

Tests used:
[1] = biological target: Lysosomal acid glucosylceramidase (Homo sapiens) (UniProt P04062); assay: Glucocerebrosidase-p2 (AID 348; in the data active = potency below about 10 µM; note: potency is the fitted concentration of half-maximal effect); conditions: purified GBA, blue fluorogenic substrate, 40 min
How it was run: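 Normal human glucocerebrosidase (0.2 nM) with blue fluorogenic substrate (80 uM final) in citrate/phosphate pH 5.9 with 10mM sodium taurocholate, 0.01% tween-20; 40 min RT, NaOH/glycine stop; fluorescence Ex 365/Em 440; AC50 from a titration from 0.6 nM upwards.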

[2] = AP1 Signaling Pathway (AID 357); conditions: ME-180 AP-1-bla reporter, EGF-induced, beta-lactamase ratio, 5 h; at 7.69 µM (top of the series) unless noted; note: % is set by controls: 0 for no effect and ±100 for the full control effect
How it was run: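 ME-180 cells with beta-lactamase reporter under AP-1 response element, stimulated with EC50 EGF; compounds tested in titration series, 5 h at 37 °C. CCF4 substrate added 2.5 h at room temperature; 460/530 nm emission ratio gave %activity and AC50.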

[3] = NFAT Signaling Pathway (AID 444); conditions: Jurkat NFAT-bla M1, carbachol, beta-lactamase ratio, 5 h; at 7.69 µM (top of the series) unless noted;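 note: carbachol stimulus at about its EC50 of 1 µM final; % is set by controls: 0 for no effect and ±100 for the full control effect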
How it was run: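 Jurkat cells carrying an NFAT-driven β-lactamase reporter and co-transfected muscarinic M1 receptor were treated with compound plus carbachol (1 uM final, an EC50 level) for 5 h at 37 °C. CCF4 loading followed for 1 h at RT; 460/530 nm ratio gave %activity.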

[4] = Stat Signaling Pathway (AID 446); conditions: ME-180 SIE beta-lactamase reporter, IL-6 stimulated, 5 h; at 7.69 µM (top of the series) unless noted;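 note: ME-180 cervical cancer cells given 40 pM IL-6 alongside compound; SIE-controlled beta-lactamase reporter measured as 460/530 nm FRET emission ratio; % is set by controls: 0 for no effect and ±100 for the full control effect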
How it was run: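 FRET read-out (405 nm excitation, 460/530 nm emission) of a beta-lactamase reporter under a STAT-inducible element in ME-180 cervical carcinoma cells. Cells with compound receive 40 pM IL-6 for 5 h. Values are normalised to AC90 stimulation and AC90 JAK-inhibitor controls.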

[5] = biological target: Glucocorticoid receptor (Homo sapiens) (UniProt P04150); assay: GR-GFP Redistribution (AID 450;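 active = compounds whose dose series gives a full or clear partial fitted curve of increased nuclear translocation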; note: potency is the fitted concentration of half-maximal effect); conditions: U2OS GR-GFP nuclear translocation, laser cytometry, 2 h
[6] = biological target: Glucocorticoid receptor (Homo sapiens) (UniProt P04150); assay: GR-EFC Redistribution (AID 451; calls by dose curve; note: potency is the fitted concentration of half-maximal effect); conditions: CHO-K1 GR-EFC translocation, beta-gal luminescence, 2 h
How it was run: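 CHO-K1 cells stably expressing nuclear-localized β-gal enzyme acceptor and GR fused C-terminally to the enzyme donor fragment; ligand-driven nuclear translocation restores β-gal by complementation. Compounds titrated up to 46 uM final, 2 h at 37 °C; luminescence read.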

[7] = biological target: Mitogen-activated protein kinase 10 (Mus musculus) (UniProt Q61831); assay: JNK3 AlphaScreen Assay (AID 530); conditions: JNK3 lysate, c-Jun phosphorylation; series mostly up to 57.1 µM;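 note: kinase came from lysate of stimulated human HepG2 cells; signal reports phosphorylation of biotinylated GST-cJun 1-79 at Ser73 with 10 µM ATP; % is set by controls: 0 for no effect and ±100 for the full control effect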
How it was run: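 Phosphorylation of biotinylated GST-cJun(1-79) at Ser73 is measured by AlphaScreen proximity luminescence. Enzyme is JNK3 in HepG2 lysates activated with interleukin-1beta and tumor necrosis factor alpha; ATP is 10 uM final.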

[8] = biological target: 3',5'-cyclic-AMP phosphodiesterase 4B (Homo sapiens) (UniProt Q07343); assay: qHTS Assay for Inhibitors of PDE-IV (AID 607; active = well fitted activation curve with a large enough effect in the main read-out, with a control signal flat, not every such curve was filed as active; note: % of control where 0% means no effect); conditions: HEK293 ACTOne CNG channel cells, membrane potential fluorescence; series mostly up to 22.9 µM
How it was run: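 Cell-based read-out of cAMP via a modified cyclic nucleotide-gated channel and membrane potential dye (535/590 nm) in HEK293 cells expressing PDE4 endogenously. Compounds tested up to 22.9 uM final; 100 uM RO 20-1724 reference.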

[9] = biological target: Dual specificity protein kinase CLK4 (Homo sapiens) (UniProt Q9HAZ1); assay: qHTS Assay for Inhibitors of CDC-like Kinase 4 (ADP-Glo Assay) (AID 1771; active = well fitted curve in the direction sought with a large enough effect; an effect the other way counts as inactive or inconclusive; note: nearly all actives have a fitted effect of over 70% in size; note: potency is the fitted concentration of half-maximal effect); conditions: recombinant CLK4, ADP-Glo luminescence; series mostly up to 80 µM
How it was run: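 Compounds are pin-transferred onto substrate mix (100 uM RS peptide, 1 uM ATP), then 25 nM Clk4 is added. After 1 hr at room temperature, ADP-Glo reagent runs 45 min, detection reagent 30 min, then luminescence is read.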

[10] = biological target: Ubiquitin carboxyl-terminal hydrolase 1 (Homo sapiens) (UniProt O94782); assay: Inhibitors of USP1/UAF1: Pilot qHTS (AID 504865; active = well fitted curve in the direction sought with a large enough effect; an effect the other way counts as inactive or inconclusive;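 note: rhodamine fluorescence freed from ubiquitin-rhodamine substrate followed over time; top concentration of the series differs between compounds; % is set by controls: 0 for no effect and ±100 for the full control effect; nearly all actives have a fitted effect of over 35% in size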); conditions: purified USP1/UAF1, Ub-rhodamine cleavage fluorescence; series mostly up to 54.9 µM
How it was run: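 1nM USP1/UAF1 + cpd, 15 min RT; start w/ Ub-Rho 150nM final; kinetic FL 480/540 nm, 6 reads q60 s. Buffer 50mM HEPES pH 7.8, 0.5mM EDTA, 1mM TCEP, 0.01% Tween-20, 0.1 mg/ml BSA.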

[11] = Primary qHTS for small molecule stabilizers of the endoplasmic reticulum resident proteome: Secreted ER Calcium Modulated Protein (SERCaMP) assay (AID 1508630; active = well fitted curve in the direction sought with a large enough effect; an effect the other way counts as inactive or inconclusive; note: % is set by controls: 0 for no effect and ±100 for the full control effect); conditions: SH-SY5Y GLuc-SERCaMP (Gaussia luciferase released on ER calcium loss) secretion, thapsigargin, luminescence; series mostly up to 38.4 µM
How it was run: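 The SH-SY5Y reporter protocol was run at 3 concentrations up to 38.3 uM (primary) or 11 concentrations (follow-up): 16 h compound, 100 nM thapsigargin for 4 h, then extracellular luciferase luminescence.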

[12] = biological target: Cytochrome P450 1A2 (Homo sapiens) (UniProt P05177); assay: p450-cyp1a2 (AID 410; calls by dose curve; note: potency is the fitted concentration of half-maximal effect); conditions: recombinant CYP1A2, luciferin-ME demethylation, luminescence; series mostly up to 57 µM
How it was run: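 O-Demethylation of luciferin 6' methyl ether by human CYP1A2 is monitored as luciferase luminescence. Substrate sits at Km (100uM); enzyme is 20nM. Values are scaled to 57 uM furafylline as maximal inhibition.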

[13] = biological target: Cytochrome P450 3A4 (Homo sapiens) (UniProt P08684); assay: qHTS Assay for Inhibitors and Substrates of Cytochrome P450 3A4 (AID 884; active = well fitted curve in the direction sought with a large enough effect; an effect the other way counts as inactive or inconclusive; note: nearly all actives have a fitted effect of over 50% in size; note: potency is the fitted concentration of half-maximal effect); conditions: recombinant CYP3A4, Luciferin-PPXE luminescence; series mostly up to 57.1 µM
How it was run: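 Luminescent readout of luciferin produced by CYP3A4 (20 nM) dealkylation of Luciferin-PPXE, 25 uM (its KM). NADPH-driven reaction ran 60 min at RT after 10 min compound preincubation; data scaled to 57 uM ketoconazole as 100% inhibition.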

[14] = biological target: Cytochrome P450 3A4 (Homo sapiens) (UniProt P08684); assay: qHTS Assay for Activators of Cytochrome P450 3A4 (AID 885; active = well fitted curve in the direction sought with a large enough effect; an effect the other way counts as inactive or inconclusive; note: nearly all actives have a fitted effect of over 65% in size); conditions: recombinant CYP3A4, Luciferin-PPXE luminescence, 60 min; series mostly up to 57.1 µM
How it was run: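 Luminescent readout of luciferin formed from 25 uM Luciferin-PPXE (KM level) by 20 nM CYP3A4 in 200 mM KPO4, with 60 min NADPH-driven reaction at room temperature after 10 min compound exposure. Ketoconazole (57 uM) defined 100% inhibition.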

[15] = biological target: Dual specificity protein kinase CLK4 (Homo sapiens) (UniProt Q9HAZ1); assay: qHTS Assay for Inhibitors of CDC-like Kinase 4 (ADP-FP Assay) (AID 1795; active = well fitted curve in the direction sought with a large enough effect; an effect the other way counts as inactive or inconclusive;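 note: recombinant human CLK4 phosphorylating RS repeat peptide at 1 µM ATP; % is set by controls: 0 for no effect and ±100 for the full control effect; nearly all actives have a fitted effect of over 60% in size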); conditions: Transcreener ADP fluorescence polarization; series mostly up to 50 µM
How it was run: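 FP readout: Orange Transcreener ADP2 tracer (4 nM) plus ADP antibody, read after 30 min at room temperature. Kinase step: 6.25 nM Clk4, 100 uM RS peptide, 1 uM ATP, pH 7.5, 1 h.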

[16] = qHTS Assay for Identification of Small Molecule Agonists for Hypoxia Response Element Signaling Pathway (AID 914; active = well fitted activation curve with a large enough effect in the signal ratio, with a control signal flat, not every such curve was filed as active; the % refers to the signal ratio; note: % of control where 0% means no effect); conditions: ME-180 (cervical carcinoma) HRE-bla reporter, beta-lactamase ratio, CoCl2, 17 h; activation: hits give high values
How it was run: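 A beta-lactamase reporter under hypoxia response element control in ME-180 cells served as the system. Compound titrations plus EC50 CoCl2 ran 17 h at 37 degrees Celsius; AC50 values were fitted from %Activity.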

[17] = biological target: Cytochrome P450 2C19 (Homo sapiens) (UniProt P33261); assay: qHTS Assay for Inhibitors and Substrates of Cytochrome P450 2C19 (AID 899; active = well fitted curve in the direction sought with a large enough effect; an effect the other way counts as inactive or inconclusive; note: potency is the fitted concentration of half-maximal effect; nearly all actives have a fitted effect of over 60% in size); conditions: recombinant CYP2C19, luciferin-H EGE luminescence; series mostly up to 57.1 µM
How it was run: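 In 50mM KPO4, the reaction held 5nM enzyme and KM-level (10uM) Luciferin-H EGE; it ran 60 min at 37C after NADPH regeneration and a 10 min compound preincubation. Luminescence values were scaled to 57uM ketoconazole as complete inhibition.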

Glucocorticoid receptor (Homo sapiens), sequence (P04150 whole entry, looked up, the tested form may be a part): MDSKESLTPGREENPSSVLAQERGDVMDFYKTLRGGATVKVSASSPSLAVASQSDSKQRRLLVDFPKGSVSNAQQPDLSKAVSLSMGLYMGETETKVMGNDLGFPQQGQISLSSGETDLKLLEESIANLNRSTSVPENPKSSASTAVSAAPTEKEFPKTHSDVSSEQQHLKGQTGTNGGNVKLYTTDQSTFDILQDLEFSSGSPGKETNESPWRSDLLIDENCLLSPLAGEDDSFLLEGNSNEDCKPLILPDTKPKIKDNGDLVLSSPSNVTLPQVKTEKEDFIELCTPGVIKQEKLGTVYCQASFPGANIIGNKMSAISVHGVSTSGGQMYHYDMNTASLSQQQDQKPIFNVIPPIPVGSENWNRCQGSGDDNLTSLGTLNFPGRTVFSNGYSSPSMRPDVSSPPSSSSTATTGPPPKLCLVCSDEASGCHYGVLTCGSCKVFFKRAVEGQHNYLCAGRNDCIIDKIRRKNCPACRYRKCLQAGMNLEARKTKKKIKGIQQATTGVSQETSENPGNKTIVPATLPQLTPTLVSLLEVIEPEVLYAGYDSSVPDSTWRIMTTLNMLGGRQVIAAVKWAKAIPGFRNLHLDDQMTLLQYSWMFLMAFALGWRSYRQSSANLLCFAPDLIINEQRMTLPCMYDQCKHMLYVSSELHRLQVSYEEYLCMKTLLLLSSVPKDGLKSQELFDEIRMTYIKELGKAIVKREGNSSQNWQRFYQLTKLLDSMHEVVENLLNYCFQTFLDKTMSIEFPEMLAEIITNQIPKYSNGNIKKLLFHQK
Cytochrome P450 1A2 (Homo sapiens), sequence (P05177 whole entry, looked up): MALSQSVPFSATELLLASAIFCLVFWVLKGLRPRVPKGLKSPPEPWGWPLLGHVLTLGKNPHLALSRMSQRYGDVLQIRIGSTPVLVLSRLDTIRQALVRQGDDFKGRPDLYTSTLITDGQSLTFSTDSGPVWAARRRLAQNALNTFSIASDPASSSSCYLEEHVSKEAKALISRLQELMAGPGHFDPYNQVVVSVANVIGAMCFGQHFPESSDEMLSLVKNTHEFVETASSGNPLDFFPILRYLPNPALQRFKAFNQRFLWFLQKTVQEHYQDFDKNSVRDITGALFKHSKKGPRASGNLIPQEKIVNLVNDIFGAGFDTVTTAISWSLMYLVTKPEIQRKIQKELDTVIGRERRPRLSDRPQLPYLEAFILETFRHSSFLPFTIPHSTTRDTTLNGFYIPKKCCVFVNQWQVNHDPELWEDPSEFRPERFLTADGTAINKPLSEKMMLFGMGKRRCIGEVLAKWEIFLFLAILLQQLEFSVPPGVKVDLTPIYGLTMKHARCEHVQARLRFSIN
Lysosomal acid glucosylceramidase (Homo sapiens), sequence (P04062 whole entry, looked up): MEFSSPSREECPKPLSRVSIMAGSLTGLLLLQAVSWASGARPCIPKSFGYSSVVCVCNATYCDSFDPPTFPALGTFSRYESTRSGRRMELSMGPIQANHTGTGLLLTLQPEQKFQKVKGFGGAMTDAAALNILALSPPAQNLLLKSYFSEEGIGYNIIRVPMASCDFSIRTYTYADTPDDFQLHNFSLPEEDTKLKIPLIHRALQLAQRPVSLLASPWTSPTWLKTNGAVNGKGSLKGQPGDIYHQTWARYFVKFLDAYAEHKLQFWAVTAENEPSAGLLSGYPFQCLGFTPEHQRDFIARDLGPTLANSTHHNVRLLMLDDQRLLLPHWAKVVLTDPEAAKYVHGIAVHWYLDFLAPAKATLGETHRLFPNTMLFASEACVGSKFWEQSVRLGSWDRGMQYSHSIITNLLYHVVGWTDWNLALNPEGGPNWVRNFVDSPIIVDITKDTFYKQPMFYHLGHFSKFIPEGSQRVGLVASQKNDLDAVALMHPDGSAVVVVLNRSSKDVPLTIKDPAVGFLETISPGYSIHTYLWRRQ
Ubiquitin carboxyl-terminal hydrolase 1 (Homo sapiens), sequence (O94782 whole entry, looked up): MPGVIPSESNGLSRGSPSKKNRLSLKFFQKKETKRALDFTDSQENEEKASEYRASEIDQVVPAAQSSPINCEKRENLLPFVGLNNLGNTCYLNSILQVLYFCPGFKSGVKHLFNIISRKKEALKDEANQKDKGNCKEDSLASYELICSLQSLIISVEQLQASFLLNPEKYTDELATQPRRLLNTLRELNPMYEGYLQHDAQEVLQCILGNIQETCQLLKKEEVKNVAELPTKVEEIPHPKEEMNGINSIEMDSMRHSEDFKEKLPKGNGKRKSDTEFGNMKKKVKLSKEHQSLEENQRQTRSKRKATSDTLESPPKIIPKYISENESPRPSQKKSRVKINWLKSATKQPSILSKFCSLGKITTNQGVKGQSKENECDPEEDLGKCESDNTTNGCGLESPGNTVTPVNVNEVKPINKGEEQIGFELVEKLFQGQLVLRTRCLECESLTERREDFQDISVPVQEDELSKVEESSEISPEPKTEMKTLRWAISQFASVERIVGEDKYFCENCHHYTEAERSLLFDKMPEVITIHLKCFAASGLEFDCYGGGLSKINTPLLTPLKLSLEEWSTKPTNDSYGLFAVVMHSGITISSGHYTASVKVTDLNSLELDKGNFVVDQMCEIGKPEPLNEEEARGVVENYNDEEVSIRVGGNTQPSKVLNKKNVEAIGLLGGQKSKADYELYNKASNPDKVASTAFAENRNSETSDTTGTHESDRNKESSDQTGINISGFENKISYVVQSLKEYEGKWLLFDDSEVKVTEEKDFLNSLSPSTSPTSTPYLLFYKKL
3',5'-cyclic-AMP phosphodiesterase 4B (Homo sapiens), sequence (Q07343 whole entry, looked up): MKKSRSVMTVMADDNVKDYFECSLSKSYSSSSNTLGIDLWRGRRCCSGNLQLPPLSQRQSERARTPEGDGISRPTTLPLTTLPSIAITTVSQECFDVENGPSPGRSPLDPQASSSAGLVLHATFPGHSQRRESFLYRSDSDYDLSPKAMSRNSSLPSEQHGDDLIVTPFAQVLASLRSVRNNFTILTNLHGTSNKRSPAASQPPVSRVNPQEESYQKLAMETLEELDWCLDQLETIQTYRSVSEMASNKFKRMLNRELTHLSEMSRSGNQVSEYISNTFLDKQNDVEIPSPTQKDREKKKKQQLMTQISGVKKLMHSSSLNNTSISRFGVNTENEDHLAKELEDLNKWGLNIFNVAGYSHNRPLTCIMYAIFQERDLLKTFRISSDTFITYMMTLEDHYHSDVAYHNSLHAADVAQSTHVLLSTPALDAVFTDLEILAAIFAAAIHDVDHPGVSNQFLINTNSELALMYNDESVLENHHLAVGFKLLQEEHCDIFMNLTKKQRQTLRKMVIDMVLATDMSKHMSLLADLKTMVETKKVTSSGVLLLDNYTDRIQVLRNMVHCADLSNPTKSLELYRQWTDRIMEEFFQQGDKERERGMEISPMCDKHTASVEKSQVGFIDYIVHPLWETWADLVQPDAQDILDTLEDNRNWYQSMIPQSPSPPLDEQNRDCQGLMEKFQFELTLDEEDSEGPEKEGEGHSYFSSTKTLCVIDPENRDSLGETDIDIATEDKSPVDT
Cytochrome P450 3A4 (Homo sapiens), sequence (P08684 whole entry, looked up): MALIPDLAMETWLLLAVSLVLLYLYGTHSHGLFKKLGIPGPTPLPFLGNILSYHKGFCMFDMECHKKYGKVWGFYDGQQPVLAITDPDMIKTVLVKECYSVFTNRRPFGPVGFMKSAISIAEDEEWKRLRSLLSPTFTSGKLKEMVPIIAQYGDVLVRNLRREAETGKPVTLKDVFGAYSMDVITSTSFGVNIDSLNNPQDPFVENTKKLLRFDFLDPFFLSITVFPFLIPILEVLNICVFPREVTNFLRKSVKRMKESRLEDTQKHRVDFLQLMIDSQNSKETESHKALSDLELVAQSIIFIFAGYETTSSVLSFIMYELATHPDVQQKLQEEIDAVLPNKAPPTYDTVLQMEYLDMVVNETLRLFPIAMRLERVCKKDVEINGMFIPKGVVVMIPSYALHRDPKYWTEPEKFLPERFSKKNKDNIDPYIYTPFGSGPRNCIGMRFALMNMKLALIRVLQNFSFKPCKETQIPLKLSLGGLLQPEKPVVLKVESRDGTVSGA
Dual specificity protein kinase CLK4 (Homo sapiens), sequence (Q9HAZ1 whole entry, looked up): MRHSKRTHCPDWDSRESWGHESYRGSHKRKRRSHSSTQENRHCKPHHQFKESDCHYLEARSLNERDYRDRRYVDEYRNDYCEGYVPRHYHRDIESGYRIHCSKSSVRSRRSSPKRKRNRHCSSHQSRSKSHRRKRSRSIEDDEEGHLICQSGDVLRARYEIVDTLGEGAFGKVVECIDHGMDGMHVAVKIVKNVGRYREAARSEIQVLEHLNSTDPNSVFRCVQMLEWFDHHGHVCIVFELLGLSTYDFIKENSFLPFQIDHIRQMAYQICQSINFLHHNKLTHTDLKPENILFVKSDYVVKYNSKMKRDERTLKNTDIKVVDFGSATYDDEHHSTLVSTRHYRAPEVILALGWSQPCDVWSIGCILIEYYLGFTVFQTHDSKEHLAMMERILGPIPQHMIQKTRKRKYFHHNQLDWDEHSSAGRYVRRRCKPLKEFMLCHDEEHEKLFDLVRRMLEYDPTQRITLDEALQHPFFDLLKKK
Cytochrome P450 2C19 (Homo sapiens), sequence (P33261 whole entry, looked up): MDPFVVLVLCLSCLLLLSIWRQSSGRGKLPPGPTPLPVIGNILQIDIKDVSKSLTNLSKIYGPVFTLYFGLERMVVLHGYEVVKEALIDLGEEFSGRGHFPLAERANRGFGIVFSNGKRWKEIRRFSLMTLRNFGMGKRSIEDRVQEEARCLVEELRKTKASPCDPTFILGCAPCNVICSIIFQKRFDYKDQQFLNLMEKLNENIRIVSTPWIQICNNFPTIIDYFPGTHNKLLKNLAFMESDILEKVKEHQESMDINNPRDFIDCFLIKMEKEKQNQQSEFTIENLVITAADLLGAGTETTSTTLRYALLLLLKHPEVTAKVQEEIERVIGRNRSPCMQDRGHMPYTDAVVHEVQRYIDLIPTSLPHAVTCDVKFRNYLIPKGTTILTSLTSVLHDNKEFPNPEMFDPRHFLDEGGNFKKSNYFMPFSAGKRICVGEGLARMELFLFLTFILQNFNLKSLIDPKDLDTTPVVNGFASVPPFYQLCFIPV

Cc1noc(C)c1-c1nc(NC2CC2)c2ccccc2n1
inactive: Potency [1] > 11.4 µM | activity change, negative = inhibition [2] 13.4% | activity change, negative = inhibition [3] -6.72% | activity, negative = inhibition [4] 7.05% | Potency [5] > 46 µM | Potency [6] > 46 µM | Potency [7] | Potency [8] | Potency [10] | outcome [11]
active: Potency [9] 14.1 µM

COc1cccc(Cn2c(=O)c(-c3cccc(C#N)c3)nc3cnc(OC)nc32)c1
inactive: Potency [1] > 11.4 µM | activity change, negative = inhibition [2] -6.86% | activity change, negative = inhibition [3] -8.15% | activity, negative = inhibition [4] -4.38% | Potency [5] > 9.22 µM | Potency [6] > 46 µM | Potency [7] | Potency [14] | Potency [15] | Potency [10] | outcome [11]
active: Potency [12] 10 µM | Potency [13] 3.16 µM

COc1ccccc1-c1cc(NCc2cnc(C)cn2)ncn1
active: Potency [12] 12.6 µM | Potency [9] 28.2 µM
inactive: Potency [1] > 11.4 µM | activity change, negative = inhibition [2] 5.08% | activity change, negative = inhibition [3] 2.34% | activity, negative = inhibition [4] 2.04% | Potency [5] > 46 µM | Potency [6] > 46 µM | Potency [7] | Potency [8] | activation [16] 25.8% | Potency [10] | outcome [11]

CN(C)c1ccc(-c2cncnc2NCc2cccnc2)cc1
active: Potency [12] 1 µM | Potency [13] 0.631 µM
inactive: Potency [1] > 11.4 µM | activity change, negative = inhibition [2] -12.4% | activity change, negative = inhibition [3] 8.27% | activity, negative = inhibition [4] -10% | Potency [5] > 46 µM | Potency [6] > 46 µM | Potency [7] | Potency [8] | Potency [14] | activation [16] 1.46% | Potency [15] | Potency [10] | outcome [11]

Cc1ccccc1-c1cc(NCc2cccnc2)ncn1
inactive: Potency [1] > 11.4 µM | activity change, negative = inhibition [2] 6.3% | activity change, negative = inhibition [3] 2.72% | activity, negative = inhibition [4] -6.88% | Potency [5] > 46 µM | Potency [6] > 46 µM | Potency [7] | Potency [8] | Potency [14] | Potency [15] | Potency [10] | outcome [11]
active: Potency [12] 3.98 µM

COc1cccc(-c2cncnc2NCc2cccnc2)c1
active: Potency [12] 0.794 µM | Potency [13] 1.26 µM | Potency [17] 0.316 µM
inactive: Potency [1] > 11.4 µM | activity change, negative = inhibition [2] -6.26% | activity change, negative = inhibition [3] -6.72% | activity, negative = inhibition [4] 3.03% | Potency [5] > 46 µM | Potency [6] > 46 µM | Potency [7] | Potency [8] | Potency [14] | Potency [15] | Potency [10] | outcome [11]

CC(=O)NCCNc1nc(-c2c(C)noc2C)nc2ccccc12
inactive: Potency [1] > 11.4 µM | activity change, negative = inhibition [2] 5.25% | activity change, negative = inhibition [3] 6.76% | activity, negative = inhibition [4] 1.96% | Potency [5] > 46 µM | Potency [6] > 46 µM | Potency [7] | Potency [8] | Potency [14] | Potency [15] | Potency [10] | outcome [11]
active: Potency [12] 1.58 µM

CNc1cc(-c2ccccc2C)ncn1
active: Potency [12] 10 µM
inactive: Potency [1] > 11.4 µM | activity change, negative = inhibition [2] 2.36% | activity change, negative = inhibition [3] 2.04% | activity, negative = inhibition [4] 13.3% | Potency [5] > 46 µM | Potency [6] > 46 µM | Potency [7] | Potency [8] | Potency [15] | Potency [10] | outcome [11]

COCCn1c(=O)c(-c2cccc(C#N)c2)nc2cnc(Nc3ccccc3)nc21
inactive: Potency [1] > 11.4 µM | activity change, negative = inhibition [2] -6.21% | activity change, negative = inhibition [3] 3.3% | activity, negative = inhibition [4] -15.6% | Potency [5] > 9.22 µM | Potency [6] > 46 µM | Potency [7] | Potency [8] | Potency [15] | Potency [10] | outcome [11]
active: Potency [12] 2.51 µM

Cc1cnc(CNc2ccnc(-c3cccc(NS(C)(=O)=O)c3)n2)cn1
active: Potency [12] 20 µM
inactive: Potency [1] > 11.4 µM | activity change, negative = inhibition [2] -6.82% | activity change, negative = inhibition [3] 13.5% | activity, negative = inhibition [4] 4.11% | Potency [5] > 46 µM | Potency [6] > 46 µM | Potency [7] | Potency [8] | Potency [14] | Potency [15] | Potency [10] | outcome [11]

CC(=O)NCCNc1ccnc(-c2ccccc2C)n1
inactive: Potency [1] > 11.4 µM | activity change, negative = inhibition [2] 12.2% | activity change, negative = inhibition [3] 6.08% | activity, negative = inhibition [4] 8.94% | Potency [5] > 46 µM | Potency [6] > 46 µM | Potency [7] | Potency [8] | Potency [14] | Potency [15] | Potency [10] | outcome [11]
active: Potency [12] 3.98 µM

COc1ccccc1-c1cncnc1Nc1ccccc1
inactive: Potency [1] > 11.4 µM | activity change, negative = inhibition [2] -6.14% | activity change, negative = inhibition [3] -4.57% | activity, negative = inhibition [4] 5.08% | Potency [5] > 46 µM | Potency [6] > 46 µM | Potency [7] | Potency [8] | Potency [9] | Potency [10] | outcome [11]

Cc1cnc(CNc2cc(-c3ccccc3Cl)ncn2)cn1
inactive: Potency [1] > 11.4 µM | activity change, negative = inhibition [2] 2.27% | activity change, negative = inhibition [3] 3.5% | activity, negative = inhibition [4] 2.17% | Potency [5] > 46 µM | Potency [6] > 46 µM | Potency [7] | Potency [8] | Potency [13] | Potency [10] | outcome [11]
active: Potency [12] 15.8 µM | Potency [9] 20 µM
